# According to the supplement of paper PMC10037445:
# Whole data set: some 2,900 compounds, median “IRF Lucia reporter activity, fold change vs agonist alone” near 0.9, cut for the highest 2% near 2.8. The entries come from a sample that favours the highest values as a whole.
# Legend:
# RAW-Dual [1] = experiment: IRF Lucia reporter activity, fold change vs agonist alone; higher = enhanced IRF activity; settings: agonist: MPLA (TLR4) […]
# Outline: (§1)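 After 50 nL of library stock was delivered by pin tool to RAW-Dual macrophages (50,000 cells/well, DMEM, 384-well plates), a PRR agonist was added 1 h later and the plates were kept at 37 °C, 5% CO2. Twenty hours later, IRF was read from supernatant by QuantiLuc luminescence and NF-κB by QuantiBlue absorbance at 620 nm. Reporter activity is stated as fold change over agonist-alone wells. Wells with IncuCyte confluency under 70% of agonist controls in both mask sets were counted as cytotoxic.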
# RAW-Dual [2] = experiment: IRF Lucia reporter activity, fold change vs agonist alone; cytotoxicity flag (confluency mask): cytotoxic (confluency <70% of control); higher = enhanced IRF activity
# Outline: as §1
# RAW-Dual [3] = experiment: IRF Lucia reporter activity, fold change vs agonist alone; cytotoxicity flag (confluency mask): not cytotoxic; higher = enhanced IRF activity
# Outline: as §1
# [4] = library stock concentration (final ~1000-fold dilution): 10 mM, cytotoxicity flag (confluency mask): cytotoxic (confluency <70% of control)
# [5] = agonist: 3'3'-cGAMP (STING) 10 ug/mL
# [6] = library stock concentration (final ~1000-fold dilution): 10 mM, cytotoxicity flag (confluency mask): not cytotoxic
structure (smiles),measurement,setting,value
COc1cc2c(Oc3ccc4[nH]c(C)cc4c3F)ncnc2cc1OCCCN1CCCC1.O=C(O)/C=C\C(=O)O,IRF Lucia reporter activity,RAW-Dual [1]; [4],2.35
Cc1cc2c(F)c(Oc3ncnn4cc(OCC(C)OC(=O)C(C)N)c(C)c34)ccc2[nH]1 (configuration not stated) (library stock concentration (final ~1000-fold dilution): 10 mM),IRF Lucia reporter activity,RAW-Dual [2]; [5],0.967
same,IRF Lucia reporter activity,RAW-Dual [2]; agonist: LPS (TLR4) 0.1 ug/mL,2.13
Cc1cc2c(F)c(Oc3ncnn4cc(OCC(C)OC(=O)C(C)N)c(C)c34)ccc2[nH]1 (configuration not stated),IRF Lucia reporter activity,RAW-Dual [1]; [4],2.88
COc1cc2c(Oc3ccc4[nH]c(C)cc4c3F)ncnc2cc1OCCCN1CCCC1.O=C(O)/C=C\C(=O)O (library stock concentration (final ~1000-fold dilution): 10 mM),IRF Lucia reporter activity,RAW-Dual [2]; [5],0.783
same,IRF Lucia reporter activity,RAW-Dual [2]; agonist: LPS (TLR4) 0.1 ug/mL,1.92
Cc1cc2c(F)c(Oc3ncnn4cc(OCC(C)O)c(C)c34)ccc2[nH]1 (configuration not stated),IRF Lucia reporter activity,RAW-Dual [1]; [6],1.93
Cc1cc2c(F)c(Oc3ncnn4cc(OCC(C)O)c(C)c34)ccc2[nH]1 (configuration not stated) (library stock concentration (final ~1000-fold dilution): 10 mM),IRF Lucia reporter activity,RAW-Dual [3]; [5],1.01
same,IRF Lucia reporter activity,RAW-Dual [3]; agonist: LPS (TLR4) 0.1 ug/mL,1.75
COS(=O)(=O)[O-].Cc1cc2c3c([n+](C)c4ccc(F)cc4c3c1)-c1cc(F)ccc1N2C (library stock concentration (final ~1000-fold dilution): 10 mM),IRF Lucia reporter activity,RAW-Dual [3]; [5],1.39
same,IRF Lucia reporter activity,RAW-Dual [3]; agonist: LPS (TLR4) 0.1 ug/mL,1.53
CN1CCN(CCCN2c3ccccc3Sc3ccc(Cl)cc32)CC1.O=C(O)/C=C\C(=O)O.O=C(O)/C=C\C(=O)O (library stock concentration (final ~1000-fold dilution): 10 mM),IRF Lucia reporter activity,RAW-Dual [2]; [5],0.64
same,IRF Lucia reporter activity,RAW-Dual [2]; agonist: LPS (TLR4) 0.1 ug/mL,0.589
CN1CCN(CCCN2c3ccccc3Sc3ccc(Cl)cc32)CC1.O=C(O)/C=C\C(=O)O.O=C(O)/C=C\C(=O)O,IRF Lucia reporter activity,RAW-Dual [1]; [4],0.883
O=C(O)C1OC(Oc2cc3oc(-c4ccccc4)cc(=O)c3c(O)c2O)C(O)C(O)C1O (configuration not stated) (library stock concentration (final ~1000-fold dilution): 10 mM),IRF Lucia reporter activity,RAW-Dual [3]; [5],0.96
same,IRF Lucia reporter activity,RAW-Dual [3]; agonist: LPS (TLR4) 0.1 ug/mL,0.958
O=C(O)C1OC(Oc2cc3oc(-c4ccccc4)cc(=O)c3c(O)c2O)C(O)C(O)C1O (configuration not stated),IRF Lucia reporter activity,RAW-Dual [1]; [6],1.03
CC(C)OC(=O)C(C)NP(=O)(OCC1OC(n2ccc(=O)[nH]c2=O)C(C)(F)C1O)Oc1ccccc1 (configuration not stated),IRF Lucia reporter activity,RAW-Dual [1]; [6],1.04
CC(C)OC(=O)C(C)NP(=O)(OCC1OC(n2ccc(=O)[nH]c2=O)C(C)(F)C1O)Oc1ccccc1 (configuration not stated) (library stock concentration (final ~1000-fold dilution): 10 mM),IRF Lucia reporter activity,RAW-Dual [3]; [5],1.04
same,IRF Lucia reporter activity,RAW-Dual [3]; agonist: LPS (TLR4) 0.1 ug/mL,0.731
COc1cc2nc(N3CCCC3)nc(NCCCCCN3CCCC3)c2cc1OC (library stock concentration (final ~1000-fold dilution): 10 mM),IRF Lucia reporter activity,RAW-Dual [2]; [5],0.313
same,IRF Lucia reporter activity,RAW-Dual [2]; agonist: LPS (TLR4) 0.1 ug/mL,2.54
COc1cc2c(NC3CCN(C(C)C)CC3)nc(N3CCC(F)(F)CC3)nc2cc1OCCCN1CCCC1,IRF Lucia reporter activity,RAW-Dual [1]; [4],0.652
COc1cc2c(NC3CCN(C(C)C)CC3)nc(N3CCC(F)(F)CC3)nc2cc1OCCCN1CCCC1 (library stock concentration (final ~1000-fold dilution): 10 mM),IRF Lucia reporter activity,RAW-Dual [2]; [5],0.849
same,IRF Lucia reporter activity,RAW-Dual [2]; agonist: LPS (TLR4) 0.1 ug/mL,4.2
COc1cc2c(NC3CCN(C(C)C)CC3)nc(C3CCCCC3)nc2cc1OCCCN1CCCC1 (library stock concentration (final ~1000-fold dilution): 10 mM),IRF Lucia reporter activity,RAW-Dual [2]; [5],0.154
same,IRF Lucia reporter activity,RAW-Dual [2]; agonist: LPS (TLR4) 0.1 ug/mL,0.0189
COc1cc2nc(N3CCCC3)nc(NCCCCCN3CCCC3)c2cc1OC,IRF Lucia reporter activity,RAW-Dual [1]; [4],0.8
COc1cc2c(cc1O)CCC1C2CCC2(C)C(O)CCC12 (configuration not stated),IRF Lucia reporter activity,RAW-Dual [1]; [4],1.31
COc1cc2c(cc1O)CCC1C2CCC2(C)C(O)CCC12 (configuration not stated) (library stock concentration (final ~1000-fold dilution): 10 mM),IRF Lucia reporter activity,RAW-Dual [2]; [5],0.205
same,IRF Lucia reporter activity,RAW-Dual [2]; agonist: LPS (TLR4) 0.1 ug/mL,1.03
O=C(NOCC(O)CO)c1ccc(F)c(F)c1Nc1ccc(I)cc1F (configuration not stated),IRF Lucia reporter activity,RAW-Dual [1]; [6],3.52
O=C(NOCC(O)CO)c1cc(Br)c(F)c(F)c1Nc1ccc(I)cc1F (configuration not stated) (library stock concentration (final ~1000-fold dilution): 10 mM),IRF Lucia reporter activity,RAW-Dual [3]; [5],0.713
same,IRF Lucia reporter activity,RAW-Dual [3]; agonist: LPS (TLR4) 0.1 ug/mL,2.11
Cc1cc(C(=O)NOCCO)c(Nc2ccc(I)cc2F)n(C)c1=O,IRF Lucia reporter activity,RAW-Dual [1]; [6],2.81
O=C(NOCC1CC1)c1ccc(F)c(F)c1Nc1ccc(I)cc1Cl,IRF Lucia reporter activity,RAW-Dual [1]; [6],2.05
Cc1cc(C(=O)NOCCO)c(Nc2ccc(I)cc2F)n(C)c1=O (library stock concentration (final ~1000-fold dilution): 10 mM),IRF Lucia reporter activity,RAW-Dual [3]; [5],0.824
same,IRF Lucia reporter activity,RAW-Dual [3]; agonist: LPS (TLR4) 0.1 ug/mL,2.13
O=C(NOCC(O)CO)c1cc(Br)c(F)c(F)c1Nc1ccc(I)cc1F (configuration not stated),IRF Lucia reporter activity,RAW-Dual [1]; [6],2.39
Cn1c(=O)c(F)c(Nc2ccc(I)cc2F)c2c(=O)n(CC(O)CO)cnc21 (configuration not stated),IRF Lucia reporter activity,RAW-Dual [1]; [6],1.23
O=C(NOCCO)c1ccc2cncn2c1Nc1ccc(I)cc1F (library stock concentration (final ~1000-fold dilution): 10 mM),IRF Lucia reporter activity,RAW-Dual [3]; [5],0.814
same,IRF Lucia reporter activity,RAW-Dual [3]; agonist: LPS (TLR4) 0.1 ug/mL,3.65
O=C(NOCC(O)CO)c1ccc(F)c(F)c1Nc1ccc(I)cc1F (configuration not stated) (library stock concentration (final ~1000-fold dilution): 10 mM),IRF Lucia reporter activity,RAW-Dual [3]; [5],0.903
same,IRF Lucia reporter activity,RAW-Dual [3]; agonist: LPS (TLR4) 0.1 ug/mL,3.61
O=C(NOCCO)c1ccc2cncn2c1Nc1ccc(I)cc1F,IRF Lucia reporter activity,RAW-Dual [1]; [6],3.27
O=C(NOCC1CC1)c1ccc(F)c(F)c1Nc1ccc(I)cc1Cl (library stock concentration (final ~1000-fold dilution): 10 mM),IRF Lucia reporter activity,RAW-Dual [3]; [5],0.525
same,IRF Lucia reporter activity,RAW-Dual [3]; agonist: LPS (TLR4) 0.1 ug/mL,2.5
Cn1c(=O)c(F)c(Nc2ccc(I)cc2F)c2c(=O)n(CC(O)CO)cnc21 (configuration not stated) (library stock concentration (final ~1000-fold dilution): 10 mM),IRF Lucia reporter activity,RAW-Dual [3]; [5],0.517
same,IRF Lucia reporter activity,RAW-Dual [3]; agonist: LPS (TLR4) 0.1 ug/mL,0.819
Br.Br.Br.Br.Br.Br.c1ccc(CNCc2ccc(CN3CCCNCCNCCCNCC3)cc2)nc1 (library stock concentration (final ~1000-fold dilution): 10 mM water),IRF Lucia reporter activity,RAW-Dual [3]; [5],1.07
same,IRF Lucia reporter activity,RAW-Dual [3]; agonist: LPS (TLR4) 0.1 ug/mL,0.886
Br.Br.Br.Br.Br.Br.c1ccc(CNCc2ccc(CN3CCCNCCNCCCNCC3)cc2)nc1,IRF Lucia reporter activity,"RAW-Dual [1]; library stock concentration (final ~1000-fold dilution): 10 mM water, cytotoxicity flag (confluency mask): not cytotoxic",1.35
COc1cc2ccc(=O)oc2c(OC)c1O (library stock concentration (final ~1000-fold dilution): .1 mM),IRF Lucia reporter activity,RAW-Dual [3]; [5],1.07
same,IRF Lucia reporter activity,RAW-Dual [3]; agonist: LPS (TLR4) 0.1 ug/mL,0.255
NC1=NC2(c3cc(NC(=O)c4ccc(F)cn4)ccc3F)COCC2CS1 (configuration not stated) (library stock concentration (final ~1000-fold dilution): 10 mM),IRF Lucia reporter activity,RAW-Dual [3]; [5],1.08
same,IRF Lucia reporter activity,RAW-Dual [3]; agonist: LPS (TLR4) 0.1 ug/mL,0.998
NC1=NC2(c3cc(NC(=O)c4ccc(F)cn4)ccc3F)COCC2CS1 (configuration not stated),IRF Lucia reporter activity,RAW-Dual [1]; [6],1.04
